Results on 21 compounds are retold here after PubChem BioAssay (NCATS).

The target in assay [1] is Glutathione peroxidase 1 (Homo sapiens) (UniProt P07203). The experiment in a line: Primary qHTS Assay for Inhibitors of Recombinant Selenoprotein Glutathione Peroxidase 1 (GPX1) (AID 1845191). Also: nearly all actives have a fitted effect of over 65% in size. Also: potency is read from the fitted curve at half-maximal effect. The essentials: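 GR-coupled readout: NADPH consumption tracked by fluorescence, ex 340/em 450 nm, at t=0 and after 15 min at RT. Final mix 10 nM GPX1, 1 mM GSH, 0.5 mM CHP, 0.5 mM NADPH, 100 nM GR, 0.01% BSA, following 30 min enzyme–compound preincubation.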
In general terms: Quantitative high-throughput screening tests each substance at several concentrations.

The target of assay [2] is Phospholipid hydroperoxide glutathione peroxidase GPX4 (Homo sapiens) (UniProt P36969). Nature of the assay: Primary qHTS Assay for Inhibitors of Recombinant Selenoprotein Glutathione Peroxidase 4 (GPX4) (AID 1845192). Also: nearly all actives have a fitted effect of over 65% in size. Also: potency is read from the fitted curve at half-maximal effect. The method, boiled down:
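Steps: GPX4 plus compound, 30 min RT; add GR/GSH/NADPH master mix; start with cumene hydroperoxide; read 340/450 nm fluorescence at 0 and 15 min. Finals were 200 nM GPX4, 1 mM GSH, 0.5 mM CHP, 0.5 mM NADPH, 100 nM GR.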

In assay [3] the target is Luciferin 4-monooxygenase (Photinus pyralis) (UniProt P08659). The experiment in a line: Primary firefly luciferase (FLuc) qHTS assay for identification of artifact compounds. (AID 1845220). Also: nearly all actives have a fitted effect of over 60% in size. The method, boiled down:
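Enzymatic FLuc inhibition assay: compounds pre-exposed to luciferin/ATP (10 uM each) for 15 min, then purified P. pyralis enzyme at 10 nM added. Read-out: luminescence at 5 min.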

Assay [4] can be described thus: Primary fluorescence-based thiol-reactive (MSTI) qHTS assay for identification of artifact compounds. (AID 1845221). Also: nearly all actives have a fitted effect of over 65% in size. Also: potency is read from the fitted curve at half-maximal effect. The method, boiled down:
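A multi-concentration qHTS design tested compounds against 4 uM MSTI, pH 7.4 phosphate-buffered saline. Plates were protected from light for 1 h at room temperature before imaging fluorescence.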

The subject of assay [5] is Nanoluciferase (engineered Oplophorus gracilirostris luciferase). Nature of the assay: Primary Nanoluciferase (NLuc) qHTS assay for identification of artifact compounds. (AID 1845222).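 Also: NLuc secreted into diluted conditioned medium of S16 cells; series mostly up to about 54 µM.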 The essentials: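 S16 cell supernatant NLuc, 1:55; cpds qHTS; 15 min RT dark; Nano-Glo substrate 1:100, 5 min; luminescence; Hill fit of % inhibition.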
Assay [6] is described as follows: Primary redox qHTS assay for identification of artifact compounds. (AID 1845223). The method, boiled down:
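Redox-cycling detection via DTT (250 uM final) oxidation coupled to Amplex Red (25 uM)/HRP (250 mU/mL) in HBSS. 15 min preincubation plus 30 min after DTT, room temperature. Ex/Em 525/598 nm; 4-parameter Hill fit against DMSO and 10 uM DA3003.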

Unmarked numbers belong to inactive results. Records with an inconclusive call do not appear. Activity calls are given as the source filed them. Calls follow the shape of the dose curve; as a rule, active = well fitted curve in the direction sought with a large enough effect; inconclusive = small, poorly fitted or top-dose-only effect, or another doubt; inactive = no such curve, though single readings can be large; an effect the other way counts as inactive or inconclusive.

Phospholipid hydroperoxide glutathione peroxidase GPX4 (Homo sapiens), sequence (P36969 whole entry, looked up): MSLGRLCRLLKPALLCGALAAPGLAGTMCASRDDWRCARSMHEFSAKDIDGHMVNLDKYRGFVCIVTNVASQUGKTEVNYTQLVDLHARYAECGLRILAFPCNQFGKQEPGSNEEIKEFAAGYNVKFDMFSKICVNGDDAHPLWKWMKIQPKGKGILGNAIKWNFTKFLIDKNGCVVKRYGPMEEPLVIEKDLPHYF
Glutathione peroxidase 1 (Homo sapiens), sequence (P07203 whole entry, looked up): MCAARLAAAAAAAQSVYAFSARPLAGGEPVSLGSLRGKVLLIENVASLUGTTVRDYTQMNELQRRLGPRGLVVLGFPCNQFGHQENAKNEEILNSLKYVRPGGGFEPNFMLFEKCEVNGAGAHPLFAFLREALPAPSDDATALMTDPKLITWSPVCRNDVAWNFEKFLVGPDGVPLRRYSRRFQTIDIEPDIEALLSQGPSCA

`CN1CCN(C2CCN(C(=O)Nc3cc(Oc4ccc(NC(=O)C5(C(=O)Nc6ccc(F)cc6)CC5)c(F)c4)ccn3)CC2)CC1`: the Potency entry in assay [1], in assay [2], in assay [3], in assay [4] and in assay [5] was “inactive” throughout.
As for `CCC(C)C(=O)OC1C(C)C2(O)C(C=C(CO)CC3(O)C(=O)C(C)=CC32)C2C(C)(C)C12OC(=O)C(C)C` (stereo unspecified), the Potency entry in assay [1], in assay [2], in assay [3], in assay [4], in assay [5] and in assay [6] was “inactive” throughout.
For `CC(C)/C=C1\NC(=O)C(C(C)C)n2c1nc1ccccc1c2=O` (stereo unspecified), the Potency entry in assay [1], in assay [2], in assay [3], in assay [4], in assay [5] and in assay [6] was “inactive” each time.
In the case of `C#CCOc1ccc2c(c1)c(-c1ccc(C(C)C)cc1)nc(=O)n2C(C)C`, the Potency result in assay [1], in assay [2], in assay [3], in assay [4], in assay [5] and in assay [6] was “inactive” throughout.
For the compound `COC(=O)C1=COC(O[C@@H]2O[C@H](CO[C@@H]3O[C@H](COC(=O)/C=C\c4ccc(O)cc4)[C@@H](O)[C@H](O)[C@H]3O)[C@@H](O)[C@H](O)[C@H]2O)C2C(CO)=CCC12` (stereo partly specified), the Potency entry in assay [1], in assay [2], in assay [3], in assay [4] and in assay [5] was “inactive” in each case.
For the compound `Cn1c(=O)c(F)c(Nc2ccc(I)cc2F)c2c(=O)n(CC(O)CO)cnc21` (stereo unspecified), the Potency entry in assay [1], in assay [2], in assay [3], in assay [4], in assay [5] and in assay [6] was “inactive” throughout.
As for `O=S(=O)(NCc1ccccn1)c1ccc(Br)c2ccccc12`, the Potency entry in assay [1], in assay [2], in assay [3], in assay [4], in assay [5] and in assay [6] was “inactive” in each case.
As for `CCOc1cc(C(C)(C)C)ccc1C1=NC(C)(c2ccc(Cl)cc2)C(C)(c2ccc(Cl)cc2)N1C(=O)N1CCN(CCCS(C)(=O)=O)CC1` (stereo unspecified), the Potency result in assay [1], in assay [2], in assay [3], in assay [4], in assay [5] and in assay [6] was “inactive” each time.
Turning to `CCN1CCN(Cc2ccc(NC(=O)c3ccc(C)c(Oc4ncnc5[nH]c(C)cc45)c3)cc2C(F)(F)F)CC1`, the Potency result in assay [1], in assay [2], in assay [3], in assay [4], in assay [5] and in assay [6] was “inactive” in each case.
With `CC[C@@H](C)Nc1cc(C(=O)NC2CC3CC[C@@H](C2)N3c2ccc(C(=O)C3CC3)cn2)c(C)cc1C(N)=O` (stereo partly specified), the Potency was 16.3 µM (active) in assay [1] and 2.55 µM (active) in assay [2]. Also, the Potency entry in assay [3], in assay [4] and in assay [5] was “inactive” each time.
As for `CN1CCN(c2ccc(-c3cccc(CN4CCOCC4)c3)cc2NC(=O)c2c[nH]c(=O)cc2C(F)(F)F)CC1`, the Potency result in assay [1], in assay [2], in assay [3], in assay [4] and in assay [5] was “inactive” in each case.
As for `Nc1nc2c(ncn2C2OC3COP(=O)(O)OC3C2O)c(=O)[nH]1` (stereo unspecified), the Potency result in assay [1], in assay [2], in assay [3], in assay [4], in assay [5] and in assay [6] was “inactive” in each case.
Take `O=C(NCCCN1CCOCC1)c1cnn2c(-c3ccccc3)cc(-c3ccccc3)nc12`: the Potency result in assay [1], in assay [2], in assay [3], in assay [4], in assay [5] and in assay [6] was “inactive” throughout.
On to `Cc1cc(C(=O)Cn2cc(C#N)ccc2=O)c(C)n1Cc1ccccc1`, for which the Potency entry in assay [1], in assay [2], in assay [3], in assay [4], in assay [5] and in assay [6] was “inactive” throughout.
In the case of `CCN(CCNC(=O)Nc1ccccc1Br)c1cccc(C)c1`, the Potency entry in assay [1], in assay [2], in assay [3], in assay [5] and in assay [6] was “inactive” throughout. Also, in assay [4], the Potency was 2.67 µM (active).
As for `COc1cc(/C=C/C(=O)NCCn2c(C(F)(F)F)cc3ccccc32)cc(OC)c1OC`, the Potency entry in assay [1], in assay [2], in assay [3], in assay [4], in assay [5] and in assay [6] was “inactive” in each case.
Take `COC(=O)C(Cc1ccc(OCCn2c(=O)sc3cc(C(=O)c4ccccc4)ccc32)cc1)C(=O)OC`: the Potency entry in assay [1], in assay [2], in assay [3], in assay [4], in assay [5] and in assay [6] was “inactive” throughout.
As for `COc1ccc(-c2csc(NC(=O)[C@H]3CCCCN3S(=O)(=O)c3ccc(C)cc3)n2)cc1`, the Potency result in assay [1], in assay [2], in assay [3], in assay [4], in assay [5] and in assay [6] was “inactive” each time.
Consider `C/C=C(\C)C(=O)OC1C[C@@]2(COC(C)=O)O[C@H]2/C=C\[C@@]2(C)O[C@@H]2[C@H]2OC(=O)C(COC(C)=O)=C12` (stereo partly specified), for which the Potency result in assay [1], in assay [2], in assay [3] and in assay [5] was “inactive” each time. Besides, the Potency in assay [4] is 13 µM (active).
For `O=C(NCc1ccccc1)c1ccc2c(=O)n(-c3cccc(C(F)(F)F)c3)c(=S)[nH]c2c1`, the Potency entry in assay [1], in assay [2], in assay [3], in assay [4], in assay [5] and in assay [6] was “inactive” throughout.
With `COC(=O)c1ccc(N2CCN(C)CC2)c(NC(=O)c2cccc(OC)c2)c1`, the Potency entry in assay [1], in assay [2], in assay [3], in assay [4], in assay [5] and in assay [6] was “inactive” throughout.
